# Reference: PubChem BioAssay
# Calls of active or inactive are those of the source.
# Key:
# [1] = compounds binding Alexa647 anti-His antibody – biochemical, small-molecule microarray, 635 nm fluorescence, artefact control for SMM control protein annotation, primary screen (AID 1128); settings: higher = more signal;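 also: score merges feature fluorescence with signal-to-noise for each printed compound spot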
# [2] = tested on: Human papillomavirus type 1a E7 protein (residues 1-88); assay: HPV1a E7 small-molecule binders, primary screen, biochemical, small-molecule microarray, residues 1-88, 635 nm (AID 1129); settings: small-molecule microarray binding, fluorescence 635 nm; higher = more signal
# [3] = molecular target: Focal adhesion kinase 1 (Homo sapiens) (UniProt Q05397); assay: PTK2 protein binding on printed compound slides – biochemical, small-molecule microarray, 635/667 nm fluorescence, BSA, DTT, primary screen (AID 1130); settings: 635 nm fluorescence, higher = more signal;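 also: composite of spot emission at 667 nm and signal to noise over triplicate slides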
# [4] = tested on: Fibrinogen (Alexa647-labelled); assay: Alexa647-fibrinogen binding to printed small molecules – biochemical, small-molecule microarray, 635/667 nm fluorescence, artefact control for SMM control-protein annotation, profiling panel (AID 1131); settings: fibrinogen-A647 binding fluorescence, higher = more signal;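 also: z-score merges 667 nm fluorescence with per-spot signal-to-noise over triplicate slides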
# [5] = molecular target: Follistatin (Homo sapiens) (UniProt P19883); assay: FST protein binding to printed compounds – biochemical, small-molecule microarray, 635/667 nm fluorescence, primary screen (AID 1132); settings: 635 nm fluorescence, higher = more signal
# [6] = molecular target: Fibroblast growth factor 2 (Homo sapiens) (UniProt P09038); assay: basic fibroblast growth factor binding to printed compounds – biochemical, small-molecule microarray, 635/667 nm fluorescence, primary screen (AID 1133); settings: FGF2, fluorescence 635/667, higher = more signal
# [7] = JC-1 mitochondrial potential readout, lung cancer cells – cell-based, A549, JC-1 fluorescence, basal, 24 h, 100 nL, profiling panel (AID 1138); settings: higher = more signal;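 also: A549 lung adenocarcinoma cells under basal conditions with no added stimulus; test concentration not given here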
# Lefty1 = Lefty1 protein binding to printed compounds – biochemical, small-molecule microarray, 635/667 nm fluorescence, primary screen (AID 1139); settings: fluorescence 635/667, higher = more signal
# [8] = tested on: wheat germ agglutinin (Triticum aestivum), Alexa647-labelled; assay: Alexa647-WGA lectin binding to printed small molecules – biochemical, small-molecule microarray, 635/667 nm fluorescence, artefact control for SMM control-protein annotation, profiling panel (AID 1140); settings: WGA-A647 binding, 635 nm fluorescence, higher = more signal;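 also: score merges 667 nm feature emission with signal to noise over triplicate slides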
# [9] = molecular target: Luciferin 4-monooxygenase (Photinus pyralis) (UniProt P08659); assay: inhibition of purified Photinus pyralis luciferase – biochemical, luminescence, purified enzyme, 2006 set, primary screen (AID 1141); settings: purified firefly luciferase, SteadyGlo luminescence, 30 min; higher = more signal, called active from +8 up or from −8 down;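 also: cell-free assay with purified firefly luciferase at 100 ng per well in PBS; test concentration not given here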
# Luciferin 4-monooxygenase (Photinus pyralis), sequence (P08659 whole entry, looked up): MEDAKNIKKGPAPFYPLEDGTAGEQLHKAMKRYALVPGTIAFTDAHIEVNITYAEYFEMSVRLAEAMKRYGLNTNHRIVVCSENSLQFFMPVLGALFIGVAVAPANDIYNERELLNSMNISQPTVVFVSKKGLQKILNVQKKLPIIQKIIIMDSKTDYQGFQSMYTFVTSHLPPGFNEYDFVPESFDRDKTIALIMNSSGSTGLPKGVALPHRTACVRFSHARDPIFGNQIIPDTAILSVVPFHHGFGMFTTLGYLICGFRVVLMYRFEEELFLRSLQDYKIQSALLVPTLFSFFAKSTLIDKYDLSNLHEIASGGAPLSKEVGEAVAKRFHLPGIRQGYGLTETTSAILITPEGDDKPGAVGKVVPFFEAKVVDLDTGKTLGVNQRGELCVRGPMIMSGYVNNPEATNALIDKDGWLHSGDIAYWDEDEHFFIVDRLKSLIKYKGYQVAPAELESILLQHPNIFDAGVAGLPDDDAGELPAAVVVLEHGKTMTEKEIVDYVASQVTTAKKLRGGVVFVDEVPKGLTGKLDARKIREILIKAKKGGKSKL
# Focal adhesion kinase 1 (Homo sapiens), sequence (Q05397 whole entry, looked up): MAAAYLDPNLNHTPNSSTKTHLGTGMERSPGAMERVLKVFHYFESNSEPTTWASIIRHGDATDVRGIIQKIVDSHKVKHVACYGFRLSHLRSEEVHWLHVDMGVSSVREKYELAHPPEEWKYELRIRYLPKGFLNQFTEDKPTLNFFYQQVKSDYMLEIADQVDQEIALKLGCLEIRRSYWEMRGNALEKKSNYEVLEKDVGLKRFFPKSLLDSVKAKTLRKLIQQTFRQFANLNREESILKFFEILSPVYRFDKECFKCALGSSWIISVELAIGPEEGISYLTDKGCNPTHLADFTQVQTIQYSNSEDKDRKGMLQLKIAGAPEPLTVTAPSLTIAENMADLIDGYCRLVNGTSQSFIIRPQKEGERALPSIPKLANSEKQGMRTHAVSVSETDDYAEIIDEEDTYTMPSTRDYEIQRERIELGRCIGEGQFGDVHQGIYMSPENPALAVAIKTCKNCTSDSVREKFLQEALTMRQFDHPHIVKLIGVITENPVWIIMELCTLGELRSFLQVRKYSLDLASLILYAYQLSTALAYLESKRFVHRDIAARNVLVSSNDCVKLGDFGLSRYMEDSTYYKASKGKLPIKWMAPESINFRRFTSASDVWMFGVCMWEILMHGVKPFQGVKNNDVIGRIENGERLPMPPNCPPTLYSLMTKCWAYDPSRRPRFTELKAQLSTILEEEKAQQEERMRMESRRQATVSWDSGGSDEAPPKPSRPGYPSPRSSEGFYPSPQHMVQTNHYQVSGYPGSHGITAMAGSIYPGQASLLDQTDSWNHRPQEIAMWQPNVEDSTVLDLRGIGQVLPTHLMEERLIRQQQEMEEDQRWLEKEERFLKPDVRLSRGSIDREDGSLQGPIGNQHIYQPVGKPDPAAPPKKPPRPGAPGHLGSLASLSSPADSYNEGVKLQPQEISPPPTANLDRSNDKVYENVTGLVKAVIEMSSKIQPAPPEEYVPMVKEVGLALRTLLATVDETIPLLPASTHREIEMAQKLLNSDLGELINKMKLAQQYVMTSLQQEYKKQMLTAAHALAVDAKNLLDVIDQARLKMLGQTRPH
# Fibroblast growth factor 2 (Homo sapiens), sequence (P09038 whole entry, looked up): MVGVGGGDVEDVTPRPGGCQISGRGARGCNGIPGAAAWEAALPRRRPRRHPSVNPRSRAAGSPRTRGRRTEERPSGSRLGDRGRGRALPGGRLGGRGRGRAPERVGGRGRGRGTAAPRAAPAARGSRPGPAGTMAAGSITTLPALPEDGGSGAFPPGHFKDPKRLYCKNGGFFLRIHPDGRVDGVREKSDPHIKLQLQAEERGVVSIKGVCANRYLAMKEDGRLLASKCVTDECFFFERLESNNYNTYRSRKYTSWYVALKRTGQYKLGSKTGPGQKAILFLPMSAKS
# Follistatin (Homo sapiens), sequence (P19883 whole entry, looked up): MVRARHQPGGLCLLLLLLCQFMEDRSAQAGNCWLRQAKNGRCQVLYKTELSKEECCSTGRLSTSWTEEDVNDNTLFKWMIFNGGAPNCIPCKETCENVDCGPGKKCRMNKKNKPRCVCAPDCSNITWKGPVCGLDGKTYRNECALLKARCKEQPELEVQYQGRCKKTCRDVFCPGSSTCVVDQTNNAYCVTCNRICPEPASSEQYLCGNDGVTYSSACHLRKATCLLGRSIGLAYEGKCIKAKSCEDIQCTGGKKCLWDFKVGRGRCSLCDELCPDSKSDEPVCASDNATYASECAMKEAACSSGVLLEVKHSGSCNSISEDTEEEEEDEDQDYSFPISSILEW
Structure (SMILES),composite z-score [1],composite z-score [2],composite z-score [3],composite z-score [4],composite z-score [5],composite z-score [6],z-score [7],composite z-score (Lefty1),composite z-score [8],z-score [9]
CN1C(=O)C2C=CC(C(O)c3cccs3)N(N(c3ccccc3)c3ccccc3)C2C1=O (stereo not given),2.34,1.08,0.663,0.954,0.569,-0.469,0.7,0.169,1.06,-0.697 (inactive)
COC(=O)[C@@]1(Cc2ccc(OC)cc2)[C@H]2c3cc(C(=O)N(C)C)n(Cc4c(CO)[nH]cc(C)c4=O)c3C[C@H]2CN1C(=O)c1ccccc1,0.566,1.18,1.93,0.0557,0.0689,-0.583,0.144,0.0267,0.19,1.48 (inactive)
CCCCC(=C=CC[C@@H](O)c1ccc(OCCO)cc1)CCO,1.83,0.407,0.814,0.0258,0.66,0.329,1.57,0.452,1.16,-1.91 (inactive)
COCCOC(=O)N1C(=O)[C@@]2(c3cc(C#CCC(C(=O)OC)C(=O)OC)ccc31)[C@H](C(=O)N1CCc3cc(OC)c(OC)cc3C1)[C@H]1C(=O)O[C@H](c3ccccc3)[C@H](c3ccccc3)N1[C@@H]2c1ccccc1OCCO,0.258,1.2,0.673,0.698,1.42,1.6,-1.28,1.61,0.281,0.888 (inactive)
CCOC(=O)C1=CC[C@@H](c2ccccc2)N(S(=O)(=O)c2ccc(C)cc2)[C@@H]1C#N,2.09,1.15,0.165,0.317,0.351,-0.501,0.215,-0.0273,0.72,-0.323 (inactive)
COCCOC(=O)N1C(=O)[C@@]2(c3cc(C#CC4(O)CCCCCC4)ccc31)[C@H](C(N)=O)[C@H]1C(=O)O[C@H](c3ccccc3)[C@H](c3ccccc3)N1[C@@H]2c1ccc(OCCO)cc1,2.19,1.21,0.428,0.95,1.34,0.888,-1.71,0.673,1.11,-1.03 (inactive)
